Bioassay records as filed in PubChem BioAssay.
HP1b chromo inh = inhibitors of HP1-beta chromodomain binding to methylated histone tails; P83916; AlphaScreen HP1-beta / biotin-H3K9me3 peptide binding; Potency, µM (series often up to 114 µM), without a hit: at the highest dose activity change, negative = inhibition, hits mostly inhibitors; 390,000 compounds, 0.56% hits; note: nearly all actives have a fitted effect of over 70% in size
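Compound inhibition of the preformed complex between 50 nM HP1-beta and 50 nM biotinylated H3K9me3 peptide was read by AlphaScreen. Buffer was PBS pH 7.4 with 0.01% Tween-20. Incubations ran 30 min at room temperature, with 10 ug/mL donor/acceptor beads.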
JMJD2A Tudor inh = inhibitors of human JMJD2A Tudor domain. O75164. AlphaScreen JMJD2A-Tudor / H3K4me3 peptide binding. Potency, µM (series often up to 114 µM), inactives show top-dose activity change, negative = inhibition, usual class: inhibitors. 390,000 compounds, 4.4% hits. AID 504339; note: % is set by controls: 0 for no effect and ±100 for the full control effect; nearly all actives have a fitted effect of over 50% in size
Target sequence (O75164 whole entry, looked up, the tested form may be a part): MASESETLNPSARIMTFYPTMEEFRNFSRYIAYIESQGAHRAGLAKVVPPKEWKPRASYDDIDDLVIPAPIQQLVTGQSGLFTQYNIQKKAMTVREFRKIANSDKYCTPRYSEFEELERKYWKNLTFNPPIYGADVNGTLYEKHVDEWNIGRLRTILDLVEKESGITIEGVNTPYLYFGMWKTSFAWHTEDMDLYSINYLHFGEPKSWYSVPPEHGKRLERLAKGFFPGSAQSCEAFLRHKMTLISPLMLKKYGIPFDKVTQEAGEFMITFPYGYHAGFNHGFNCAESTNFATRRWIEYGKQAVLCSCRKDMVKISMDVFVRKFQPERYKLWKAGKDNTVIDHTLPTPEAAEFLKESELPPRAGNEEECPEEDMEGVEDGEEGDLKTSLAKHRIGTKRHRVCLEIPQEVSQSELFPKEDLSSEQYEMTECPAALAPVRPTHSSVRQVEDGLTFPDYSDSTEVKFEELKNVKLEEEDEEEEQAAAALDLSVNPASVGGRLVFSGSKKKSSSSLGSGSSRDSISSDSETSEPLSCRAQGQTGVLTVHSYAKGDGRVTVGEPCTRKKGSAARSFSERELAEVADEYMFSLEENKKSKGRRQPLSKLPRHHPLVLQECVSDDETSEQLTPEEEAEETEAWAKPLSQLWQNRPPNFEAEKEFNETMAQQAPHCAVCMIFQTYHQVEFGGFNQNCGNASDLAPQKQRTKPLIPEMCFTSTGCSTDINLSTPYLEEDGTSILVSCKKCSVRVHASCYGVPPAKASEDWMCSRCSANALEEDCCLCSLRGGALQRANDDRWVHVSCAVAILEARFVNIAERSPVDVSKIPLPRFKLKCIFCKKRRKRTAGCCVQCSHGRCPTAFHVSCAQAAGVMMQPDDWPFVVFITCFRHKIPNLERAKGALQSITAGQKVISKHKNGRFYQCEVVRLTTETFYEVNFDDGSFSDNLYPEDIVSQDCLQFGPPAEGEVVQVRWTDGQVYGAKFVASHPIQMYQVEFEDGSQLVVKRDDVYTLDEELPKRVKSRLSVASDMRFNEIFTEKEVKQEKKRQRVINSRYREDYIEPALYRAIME
BAZ2B inh = blocks human BAZ2B; AlphaScreen BAZ2B-H3K14Ac peptide displacement; 360,000 compounds, 4.4% hits; Potency, µM (highest dose often 114 µM), inactives show at the highest dose activity change, negative = inhibition, most hits filed as inhibitors; Q9UIF8; AID 504333; note: % is set by controls: 0 for no effect and ±100 for the full control effect; nearly all actives have a fitted effect of over 60% in size
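Multi-concentration screen (max 110 uM) measuring displacement of acetylated histone H3 peptide from BAZ2B by AlphaScreen, using 50 nM protein, 50 nM peptide and 10 ug/mL streptavidin donor plus Ni-chelate acceptor beads.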
Sfp inh = blocks B. subtilis Sfp PPTase activity. Biochemical Sfp PPTase activity, qHTS. AID 1490. Potency, µM, without a hit: largest response in the series, negative = inhibition, actives largely listed as inhibitors. 310,000 compounds, 3.5% hits;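 note: the enzyme is Sfp with the accession as filed and its product quenches rhodamine fluorescence; 0% = enzyme reaction without inhibitor and -100% = no enzyme wells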
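Sfp 15 nM + cpd, 15 min RT; start w/ rhodamine-CoA 5 uM, BHQ-2-YbbR 12.5 uM (final); 50 mM Hepes pH 7.6, 10 mM MgCl2, 0.01% NP-40, 0.01% BSA; read 525/598 nm at 0 and 30 min.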
G9a inh = G9a (human) methyltransferase inhibition; Q96KQ7; G9a H3K9 monomethylation, AlphaScreen, 2 h; Potency, µM (titrated, usually from 102 µM), inactives show top-dose activity, negative = inhibition, actives largely listed as inhibitors; 350,000 compounds, 8.8% hits; AID 504332; note: % is set by controls: 0 for no effect and ±100 for the full control effect; nearly all actives have a fitted effect of over 75% in size
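Quantitative HTS format: methyltransferase activity on a biotin-tagged H3K9 peptide is measured by AlphaScreen, using a rabbit anti-monomethyl-H3K9 antibody with streptavidin donor and anti-IgG acceptor beads. Final levels are 20 nM enzyme, 500 nM peptide, 20 uM SAM; 2 h RT.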
L3MBTL1 block = L3MBTL1 (human) inhibition; 230,000 compounds, 0.66% hits; Potency, µM (top dose mostly 57.1 µM), without a hit: at the highest dose activity, negative = inhibition, usual class: inhibitors; Q9Y468; AID 485360; AlphaScreen L3MBTL1–H3K9me1 peptide binding; note: % is set by controls: 0 for no effect and ±100 for the full control effect; nearly all actives have a fitted effect of over 60% in size
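Read-out is AlphaScreen signal from streptavidin donor and nickel chelate acceptor beads (10 ug/mL final each) bridging L3MBTL1 (50 nM) and biotinylated K9-monomethylated H3(1-15) peptide (75 nM), after 30 min compound exposure at room temperature.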
Numbers without * were called inactive; [ ] = another dose, or the depositor's remark. Most compounds without a hit are left out; they make up all but 12% or so of the library. Calls come from the whole dose curve; as a rule, active = well fitted curve in the direction sought with a large enough effect; inconclusive = small, poorly fitted or top-dose-only effect, or another doubt; inactive = no such curve, though single readings can be large; an effect the other way counts as inactive or inconclusive. Potency is the fitted concentration of half-maximal effect.

What do the screens show for `COc1ccc(S(=O)(=O)N(C(=O)c2ccco2)c2cc3sc(=O)oc3c3ccccc23)cc1`?
HP1b chromo inh: inconclusive; JMJD2A Tudor inh: inconclusive; BAZ2B inh: inconclusive; Sfp inh: 7.9µM*; G9a inh: 1.4µM*; L3MBTL1 block: -9%

Results for COc1ccc(-c2cc(C(=O)Nc3cccc(O)c3)no2)cc1 ?
HP1b chromo inh: 21%; JMJD2A Tudor inh: -19%; BAZ2B inh: 0%; Sfp inh: 16%; G9a inh: 26%

What do the screens show for `CCSc1cnc(-c2ccccc2)n1CC`?
HP1b chromo inh: 9%; JMJD2A Tudor inh: -31%; BAZ2B inh: inconclusive; Sfp inh: 15%; G9a inh: 50µM*; L3MBTL1 block: -2%

What do the screens show for `Cc1ccc(-n2c(C)cc(/C=N/NC(=O)c3ccncc3)c2C)cc1C`?
HP1b chromo inh: -16%; JMJD2A Tudor inh: inconclusive; BAZ2B inh: 50µM*; Sfp inh: 6%; G9a inh: 50µM*; L3MBTL1 block: -24%

What do the screens show for `CC(C)Oc1ccc(Cc2cnc(=S)[nH]c2N)cc1`?
HP1b chromo inh: 40%; JMJD2A Tudor inh: -15%; BAZ2B inh: -18%; Sfp inh: 4%; G9a inh: 50µM*; L3MBTL1 block: 2%

Results for O=C1c2ccccc2NC(c2ccccc2O)N1Cc1ccccc1 (configuration not stated) ?
JMJD2A Tudor inh: -22%

What do the screens show for `O=[N+]([O-])c1ccc(-c2ccc(/C=N/n3cnnc3)o2)c(Br)c1`?
HP1b chromo inh: 4%; JMJD2A Tudor inh: inconclusive; BAZ2B inh: inconclusive; Sfp inh: -1%; G9a inh: 50µM*; L3MBTL1 block: -7%

Results for CCC(C(=O)Nc1ccccc1Cl)n1nc(C)c2c(C)n(-c3ccccc3)nc2c1=O (configuration not stated) ?
HP1b chromo inh: -15%; JMJD2A Tudor inh: inconclusive; BAZ2B inh: -24%; Sfp inh: -3%; G9a inh: 30%

How did O=C(CN1C(=O)CCC1=O)Nc1cccc2c1C(=O)NC2=O do in these assays?
HP1b chromo inh: 45%; JMJD2A Tudor inh: -4%; BAZ2B inh: 1%; Sfp inh: -5%; G9a inh: -3%

How did CCc1nc2sc3c(c2c(=O)o1)CCCC3 do in these assays?
HP1b chromo inh: 22%; JMJD2A Tudor inh: -15%; BAZ2B inh: -13%; Sfp inh: 25µM*; G9a inh: -15%[59 µM]

What do the screens show for `COc1ccc2c(c1)C(NC(C)=O)C(=O)N2CCc1ccccc1` (configuration not stated)?
HP1b chromo inh: 32%; JMJD2A Tudor inh: -25%; BAZ2B inh: -12%; Sfp inh: 1%; G9a inh: -22%; L3MBTL1 block: -6%

Results for Cc1cccc(N/N=C(\C=N\N)C(=O)c2ccc(Br)cc2)c1 ?
BAZ2B inh: inconclusive; Sfp inh: 21%; G9a inh: inconclusive; L3MBTL1 block: inconclusive

What do the screens show for `c1coc(CSc2ncnc3c2oc2ccccc23)c1`?
HP1b chromo inh: 53%; JMJD2A Tudor inh: 13%; BAZ2B inh: -4%; Sfp inh: 56µM*; G9a inh: 13%[59 µM]; L3MBTL1 block: 19%

Results for CC1Cc2ccccc2N1c1ncnc2c1nnn2Cc1ccccc1 (configuration not stated) ?
HP1b chromo inh: 27%; JMJD2A Tudor inh: -2%; BAZ2B inh: 37%; Sfp inh: 28µM*; G9a inh: 33%; L3MBTL1 block: -2%

Results for CC1CCC/C(=C\Nc2ccc(C(=O)O)c(O)c2)C1=O (configuration not stated) ?
HP1b chromo inh: 22%; JMJD2A Tudor inh: -24%; BAZ2B inh: -13%; Sfp inh: 50µM*; G9a inh: 45µM*; L3MBTL1 block: -8%

Results for CCN(CC#CCC1(O)c2ccccc2-c2ccccc21)CCO ?
HP1b chromo inh: -4%; JMJD2A Tudor inh: 89µM*; BAZ2B inh: inconclusive; Sfp inh: 89µM*; G9a inh: -11%[0.0925 µM]; L3MBTL1 block: 0%

Results for Cn1cccc1/C=C1\SC(=S)N(NC(=O)c2ccc(F)cc2)C1=O ?
HP1b chromo inh: -38%; JMJD2A Tudor inh: inconclusive; BAZ2B inh: 35µM*; Sfp inh: -13%; G9a inh: 9%; L3MBTL1 block: inconclusive

What do the screens show for `O=C(NN=C(c1ccccc1)c1ccccn1)c1ccccc1`?
HP1b chromo inh: 11%; JMJD2A Tudor inh: inconclusive; L3MBTL1 block: -15%

How did Cc1ccccc1C(=O)NC(CC(C)C)C(=O)NN1C(=O)c2ccccc2C1=O (configuration not stated) do in these assays?
HP1b chromo inh: 9%; JMJD2A Tudor inh: -1%; BAZ2B inh: -9%; Sfp inh: 0%; G9a inh: 10%; L3MBTL1 block: 3%[11.4 µM]

What do the screens show for `Cc1ccc2sc(C)[n+](CCCS(=O)(=O)[O-])c2c1`?
HP1b chromo inh: 51%; JMJD2A Tudor inh: 1%; BAZ2B inh: 7%; Sfp inh: 2.8µM*; G9a inh: inconclusive

What do the screens show for `COc1ccc(C(=O)Oc2ccc3c(-c4ccc(OC)cc4)cc(=O)oc3c2)cc1`?
Sfp inh: -6%

How did COc1cc(/C=N/NC(=Nc2ccc(C)cc2)c2nc3ccccc3s2)ccc1O do in these assays?
HP1b chromo inh: 0%; JMJD2A Tudor inh: inconclusive; BAZ2B inh: 45µM*; Sfp inh: -15%; G9a inh: 14µM*

How did c1ccc(CNCc2ccco2)cc1 do in these assays?
HP1b chromo inh: 23%; JMJD2A Tudor inh: -10%; BAZ2B inh: -16%; Sfp inh: 8%; G9a inh: -6%

How did COc1ccccc1CNC(=O)CCc1c(C)nn(-c2ccc(N3CCCC3)nn2)c1C do in these assays?
HP1b chromo inh: 52%; JMJD2A Tudor inh: -7%; BAZ2B inh: -19%; G9a inh: -1%[59 µM]

Results for CCCc1cc(=O)oc2cc(OCc3nn[nH]n3)ccc12 ?
HP1b chromo inh: 58%; JMJD2A Tudor inh: -33%; BAZ2B inh: -4%[57.1 µM]; Sfp inh: 11%; G9a inh: inconclusive; L3MBTL1 block: 7%

What do the screens show for `COCCCN(C(=O)CSc1nc2ccccc2c(=O)n1C)c1c(N)n(Cc2ccccc2)c(=O)[nH]c1=O`?
HP1b chromo inh: 50%; JMJD2A Tudor inh: -8%
